{"source": "PubChem BioAssay (NCI)", "note": "Where “and” joins values, the source holds several entries; their conditions need not be identical. Equal values may be shown once. About 79,000 compounds went through this panel and 15% of them were active in at least one assay; those are over-represented in the sample as a whole. The source holds several records for some structures; these can differ, active in one and inactive in another. Calls of active or inactive are those of the source. Cut-off read from the data, not from the text of the source: active = growth inhibition above about 70%; inactive = the rest."}
{"assay": "NCI Yeast Anticancer Drug Screen. Data for the mlh1 rad18 strain (AID 175)", "settings": "S. cerevisiae mlh1 rad18 strain growth inhibition; at 50.0 µM (retest, dose inferred, filed as 5.0); stronger effect = higher value", "method_in_brief": "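Vehicle-treated cultures served as the reference for growth inhibition in a yeast strain carrying DNA damage repair alterations exposed to each compound.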"}
{"smiles": "O=C1/C(=C/c2ccccc2)CCCC1CN1CCCCC1", "note": "(configuration not stated)", "growth inhibition": "75% (active)"}
{"smiles": "C#CCN(Cc1ccc2nc(N)[nH]c(=O)c2c1)c1ccc(C(=O)NC(CCC(=O)O)C(=O)O)cc1", "note": "(configuration not stated)", "growth inhibition": "46% (inactive) and 78% (active)"}
{"smiles": "CCOC1(c2cccc([N+](=O)[O-])c2)c2ccccc2Oc2ccccc21", "growth inhibition": "79% (active)"}
{"smiles": "O=C(O)CNC(=S)Nc1ccccc1", "growth inhibition": "70% (active)"}
{"smiles": "C[Si](C)(C)/C=C/CCNC(C#N)c1ccccc1", "note": "(configuration not stated)", "growth inhibition": "99% (active)"}
{"smiles": "CCCCCCCCCCCCCCCCOP(=O)(O)OCC(N)C(=O)O", "note": "(configuration not stated)", "growth inhibition": "99% (active)"}
{"smiles": "CC1=C(C(=O)NCc2ccccc2)C(c2ccccc2)C(C(=O)NCc2ccccc2)=C(C)N1", "growth inhibition": "82% (active)"}
{"smiles": "O=[N+]([O-])c1cc(S(=O)(=O)Nc2ccccc2)ccc1Nc1ccccc1", "growth inhibition": "98% (active)"}
{"smiles": "COc1cc2ccnc(-c3c4ccccc4c(N)c4c(OC)c(OC)ccc34)c2cc1OC", "growth inhibition": "23% (inactive)"}
{"smiles": "CCOC(=O)C(Br)C(Br)c1ccccc1Cl", "note": "(configuration not stated)", "growth inhibition": "99% (active)"}
{"smiles": "CCOC(=O)C1=C(C)NC(C)=C(C(=O)OCCNC(=O)c2ccc(N=[N+]=[N-])cc2)C1c1ccccc1C(F)(F)F", "note": "(configuration not stated)", "growth inhibition": "43% (inactive)"}
{"smiles": "Cc1cc(C)c(NC(=S)NC(=O)c2ccccc2)cc1C", "growth inhibition": "-12% (inactive)"}
{"smiles": "CNCCCNc1c2ccccc2nc2cccc([N+](=O)[O-])c12", "growth inhibition": "96% (active)"}
{"smiles": "COc1c(O)c(C=O)c(Br)c(C=O)c1O", "growth inhibition": "98% (active)"}
{"smiles": "Cc1c(C)c(C)c(CSC(=N)N)c(C)c1C", "growth inhibition": "78% (active)"}
{"smiles": "O=C(CSC(=S)N1CCCCC1)Nc1nc2c(s1)CCCC2", "growth inhibition": "53% (inactive)"}
{"smiles": "CNC(=O)OCc1c(COC(=O)NC)c(-c2ccc(Cl)cc2)n2c1CCC2", "growth inhibition": "5% (inactive)"}
